Inconclusive results are not listed. The source made the active and inactive calls. Rule for the calls, unless noted: active = hit-call score of the fitted dose curve at least 0.9, where 1 is the maximum; inconclusive = response in the unintended direction; inactive = score below 0.9.
Legend:
[1] = ATG_VDRE_CIS: Attagene CIS-FACTORIAL HepG2 Assay for human Vitamin D Receptor Element (VDRE) (AID 2282968; active = hit-call score of the fitted dose curve at least 0.9, where 1 is the maximum; inactive = score below 0.9); conditions: HepG2 VDRE cis-reporter transcription, actives raise or lower the signal
In short: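 Measures endogenous factor activity through cis-element-driven reporter transcripts in transiently transfected HepG2. Cells are treated 24 h; reporter mRNA is quantified by RT-PCR and capillary electrophoresis; fitting is bidirectional.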

[2] = molecular target: Nuclear receptor subfamily 1 group I member 3 (Homo sapiens) (UniProt Q14994); assay: ATG_CAR_TRANS: Attagene TRANS-FACTORIAL HepG2 Assay for human Constitutive Androstane Receptor (CAR) (AID 2282969); conditions: HepG2 Attagene TRANS-FACTORIAL CAR reporter;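 note: activators raise reporter mRNA above DMSO so AC50 marks induction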
Nuclear receptor subfamily 1 group I member 3 (Homo sapiens), sequence (Q14994 whole entry, looked up, the tested form may be a part): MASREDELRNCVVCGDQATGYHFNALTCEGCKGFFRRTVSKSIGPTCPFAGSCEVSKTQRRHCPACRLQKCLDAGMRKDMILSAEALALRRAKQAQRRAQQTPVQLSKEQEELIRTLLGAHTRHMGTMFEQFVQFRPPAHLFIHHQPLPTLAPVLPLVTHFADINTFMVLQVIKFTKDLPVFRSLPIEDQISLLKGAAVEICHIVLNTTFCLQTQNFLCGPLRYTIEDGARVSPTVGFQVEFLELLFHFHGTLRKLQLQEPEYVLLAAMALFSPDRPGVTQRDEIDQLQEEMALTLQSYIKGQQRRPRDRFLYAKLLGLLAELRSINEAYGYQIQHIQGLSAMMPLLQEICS
In short: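 Signal is reporter mRNA induction relative to DMSO, measured 24 h after dosing by RT-PCR with fluorescent primer extension and capillary electrophoresis. Human HepG2 liver cells carried transiently transfected chimeric NR-Gal4/GAL4-UAS reporter constructs.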

[3] = molecular target: Steroid hormone receptor ERR1 (Homo sapiens) (UniProt P11474); assay: ATG_ERRa_TRANS: Attagene TRANS-FACTORIAL HepG2 Assay for human Estrogen-Related Receptor alpha (ERRa) (AID 2282971); conditions: HepG2 Attagene TRANS reporter, ERRa transactivation
Steroid hormone receptor ERR1 (Homo sapiens), sequence (P11474 whole entry, looked up, the tested form may be a part): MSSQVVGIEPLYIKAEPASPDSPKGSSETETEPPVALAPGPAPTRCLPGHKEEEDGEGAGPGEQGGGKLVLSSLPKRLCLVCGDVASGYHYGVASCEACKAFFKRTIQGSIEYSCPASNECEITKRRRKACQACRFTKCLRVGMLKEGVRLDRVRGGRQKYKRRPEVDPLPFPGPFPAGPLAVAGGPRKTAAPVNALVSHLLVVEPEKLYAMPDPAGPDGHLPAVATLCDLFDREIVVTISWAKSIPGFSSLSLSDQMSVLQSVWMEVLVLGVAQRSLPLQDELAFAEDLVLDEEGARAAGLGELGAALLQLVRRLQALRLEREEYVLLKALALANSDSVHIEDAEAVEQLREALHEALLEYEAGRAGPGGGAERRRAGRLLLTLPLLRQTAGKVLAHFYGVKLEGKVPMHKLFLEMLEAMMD
In short: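 Signal gain relative to DMSO for an ERRa-Gal4 chimeric receptor, read as reporter mRNA by RT-PCR/capillary electrophoresis. Human HepG2 liver cells, transient multiplex reporter transfection, 24 h chemical exposure.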

[4] = molecular target: X-box-binding protein 1 (Homo sapiens) (UniProt P17861); assay: ATG_Xbp1_CIS: Attagene CIS-FACTORIAL HepG2 Assay for human X-box Binding Protein 1 (XBP1) (AID 2282972; active = hit-call score of the fitted dose curve at least 0.9, where 1 is the maximum; inactive = score below 0.9); conditions: HepG2 XBP1 cis-element reporter, Attagene multiplex; actives raise or lower the signal
X-box-binding protein 1 (Homo sapiens), sequence (P17861 whole entry, looked up): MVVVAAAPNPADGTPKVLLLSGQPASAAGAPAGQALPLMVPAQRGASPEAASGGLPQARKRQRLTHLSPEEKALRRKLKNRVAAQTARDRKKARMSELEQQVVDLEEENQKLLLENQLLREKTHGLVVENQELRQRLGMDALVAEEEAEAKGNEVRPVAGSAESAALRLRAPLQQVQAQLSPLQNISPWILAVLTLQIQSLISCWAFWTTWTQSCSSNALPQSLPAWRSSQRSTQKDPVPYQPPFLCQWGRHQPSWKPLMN
In short: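 Multiplexed cis-reporter readout in transfected HepG2 liver cells. Exposure lasted 24 hours. Activity in either direction was fitted against DMSO as negative control and baseline.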

[5] = ATG_GAL4_TRANS: Attagene TRANS-FACTORIAL HepG2 Assay for GAL4 (Internal Marker) (AID 2282976); conditions: HepG2 Attagene TRANS GAL4 internal marker reporter
In short: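 Liver HepG2 line bearing multiplexed GAL4-UAS reporter constructs; 24 h chemical treatment. Transcripts were quantified as fluorescent fragments on capillary electrophoresis after RT-PCR and HpaI cut, with activity fitted upward from DMSO.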

[6] = molecular target: Androgen receptor (Homo sapiens) (UniProt P10275); assay: ATG_AR_TRANS: Attagene TRANS-FACTORIAL HepG2 Assay for human Androgen Receptor (AR) (AID 2282973); conditions: HepG2 Attagene TRANS-FACTORIAL AR reporter transcription
Androgen receptor (Homo sapiens), sequence (P10275 whole entry, looked up, the tested form may be a part): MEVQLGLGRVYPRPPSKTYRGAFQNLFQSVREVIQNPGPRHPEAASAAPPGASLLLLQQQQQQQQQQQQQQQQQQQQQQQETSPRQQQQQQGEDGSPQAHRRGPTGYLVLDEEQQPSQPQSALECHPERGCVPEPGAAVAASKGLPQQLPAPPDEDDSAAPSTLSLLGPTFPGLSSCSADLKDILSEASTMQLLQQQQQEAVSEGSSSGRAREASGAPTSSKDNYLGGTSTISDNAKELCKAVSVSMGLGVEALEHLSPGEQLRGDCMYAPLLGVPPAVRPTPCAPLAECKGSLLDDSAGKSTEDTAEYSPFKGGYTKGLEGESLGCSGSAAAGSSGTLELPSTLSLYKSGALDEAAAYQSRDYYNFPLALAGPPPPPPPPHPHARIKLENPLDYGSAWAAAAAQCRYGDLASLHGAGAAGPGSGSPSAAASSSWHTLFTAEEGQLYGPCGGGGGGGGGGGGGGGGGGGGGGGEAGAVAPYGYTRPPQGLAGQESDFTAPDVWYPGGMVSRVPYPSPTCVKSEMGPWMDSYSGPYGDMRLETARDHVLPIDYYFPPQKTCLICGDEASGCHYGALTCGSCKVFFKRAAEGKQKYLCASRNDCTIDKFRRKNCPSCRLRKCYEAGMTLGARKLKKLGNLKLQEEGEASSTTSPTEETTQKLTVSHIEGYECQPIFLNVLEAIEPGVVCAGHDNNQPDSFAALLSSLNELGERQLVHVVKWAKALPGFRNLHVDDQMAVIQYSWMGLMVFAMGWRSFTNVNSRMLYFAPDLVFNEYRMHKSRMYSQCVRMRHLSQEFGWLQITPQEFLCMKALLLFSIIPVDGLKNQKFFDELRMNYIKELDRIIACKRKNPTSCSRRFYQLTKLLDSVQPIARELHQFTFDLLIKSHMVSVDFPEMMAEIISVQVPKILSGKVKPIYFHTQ
In short: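 Chimeric nuclear receptor–Gal4 activity was assessed in human HepG2 hepatocytes after 24 h chemical dosing. Induced reporter mRNA was detected via labelled RT-PCR fragments on capillary electrophoresis, and gain of signal was analysed against DMSO.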

[7] = molecular target: Glucocorticoid receptor (Homo sapiens) (UniProt P04150); assay: ATG_GR_TRANS: Attagene TRANS-FACTORIAL HepG2 Assay for human Glucocorticoid Receptor (GR) (AID 2282978); conditions: HepG2 Attagene TRANS GR reporter, mRNA transcription;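 note: activators score as hits since higher reporter transcript over DMSO is fitted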
Glucocorticoid receptor (Homo sapiens), sequence (P04150 whole entry, looked up, the tested form may be a part): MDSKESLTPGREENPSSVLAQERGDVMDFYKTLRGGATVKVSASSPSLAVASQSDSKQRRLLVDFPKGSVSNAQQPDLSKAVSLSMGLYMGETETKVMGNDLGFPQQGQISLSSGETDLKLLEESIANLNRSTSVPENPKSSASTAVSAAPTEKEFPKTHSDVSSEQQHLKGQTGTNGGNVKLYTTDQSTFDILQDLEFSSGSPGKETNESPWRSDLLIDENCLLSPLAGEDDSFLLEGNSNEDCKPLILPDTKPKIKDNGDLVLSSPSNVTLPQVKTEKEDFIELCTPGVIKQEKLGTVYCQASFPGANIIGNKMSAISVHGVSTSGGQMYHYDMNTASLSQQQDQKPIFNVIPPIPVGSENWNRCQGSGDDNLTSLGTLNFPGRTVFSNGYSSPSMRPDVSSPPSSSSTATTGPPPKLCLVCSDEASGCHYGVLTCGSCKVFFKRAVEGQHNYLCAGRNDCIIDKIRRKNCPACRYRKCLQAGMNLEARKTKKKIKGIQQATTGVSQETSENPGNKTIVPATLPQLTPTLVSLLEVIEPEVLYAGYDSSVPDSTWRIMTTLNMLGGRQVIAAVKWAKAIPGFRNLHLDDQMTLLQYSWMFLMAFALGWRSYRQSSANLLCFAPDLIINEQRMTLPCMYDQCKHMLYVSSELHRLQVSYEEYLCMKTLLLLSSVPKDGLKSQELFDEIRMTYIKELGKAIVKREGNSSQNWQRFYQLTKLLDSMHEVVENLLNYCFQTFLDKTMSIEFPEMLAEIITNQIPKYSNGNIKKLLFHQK
In short: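 Transient MRTU transfection of HepG2 (GAL4-UAS reporters, exogenous NR-GAL4 chimeras), 24 h dosing. Readout: reporter transcript via RT-PCR + capillary electrophoresis fluorescence. Positive direction vs DMSO baseline.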

[8] = molecular target: Estrogen receptor (Homo sapiens) (UniProt P03372); assay: ATG_ERa_TRANS: Attagene TRANS-FACTORIAL HepG2 Assay for human Estrogen Receptor alpha (ERa) (AID 2282970); conditions: HepG2 Attagene TRANS ERa GAL4 reporter, mRNA
Estrogen receptor (Homo sapiens), sequence (P03372 whole entry, looked up, the tested form may be a part): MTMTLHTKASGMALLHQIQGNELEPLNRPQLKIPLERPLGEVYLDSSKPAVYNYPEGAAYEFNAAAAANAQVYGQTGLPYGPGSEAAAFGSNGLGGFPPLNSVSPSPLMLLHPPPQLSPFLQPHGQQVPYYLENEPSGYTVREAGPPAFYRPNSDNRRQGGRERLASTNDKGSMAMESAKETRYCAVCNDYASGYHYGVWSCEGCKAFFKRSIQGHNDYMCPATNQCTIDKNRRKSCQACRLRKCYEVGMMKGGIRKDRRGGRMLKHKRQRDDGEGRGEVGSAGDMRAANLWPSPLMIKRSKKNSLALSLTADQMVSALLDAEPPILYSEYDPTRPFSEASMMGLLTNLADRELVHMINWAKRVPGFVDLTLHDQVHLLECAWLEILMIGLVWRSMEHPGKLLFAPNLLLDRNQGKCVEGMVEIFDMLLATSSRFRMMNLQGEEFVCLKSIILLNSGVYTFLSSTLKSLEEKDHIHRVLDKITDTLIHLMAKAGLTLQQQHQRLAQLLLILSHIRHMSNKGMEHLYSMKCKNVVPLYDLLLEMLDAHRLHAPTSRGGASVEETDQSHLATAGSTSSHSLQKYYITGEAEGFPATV
In short: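 Signal derives from fluorescence of labelled reporter PCR fragments separated by capillary electrophoresis. HepG2 cells transiently carrying multiple GAL4-UAS reporter units were treated 24 hours, and induction above DMSO baseline was fitted as activity.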

[9] = molecular target: Estrogen-related receptor gamma (Homo sapiens) (UniProt P62508); assay: ATG_ERRg_TRANS: Attagene TRANS-FACTORIAL HepG2 Assay for human Estrogen-Related Receptor gamma (ERRg) (AID 2282977); conditions: HepG2 Attagene TRANS reporter, ERRg transactivation;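 note: hits increase reporter signal over DMSO so potencies reflect activators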
Estrogen-related receptor gamma (Homo sapiens), sequence (P62508 whole entry, looked up, the tested form may be a part): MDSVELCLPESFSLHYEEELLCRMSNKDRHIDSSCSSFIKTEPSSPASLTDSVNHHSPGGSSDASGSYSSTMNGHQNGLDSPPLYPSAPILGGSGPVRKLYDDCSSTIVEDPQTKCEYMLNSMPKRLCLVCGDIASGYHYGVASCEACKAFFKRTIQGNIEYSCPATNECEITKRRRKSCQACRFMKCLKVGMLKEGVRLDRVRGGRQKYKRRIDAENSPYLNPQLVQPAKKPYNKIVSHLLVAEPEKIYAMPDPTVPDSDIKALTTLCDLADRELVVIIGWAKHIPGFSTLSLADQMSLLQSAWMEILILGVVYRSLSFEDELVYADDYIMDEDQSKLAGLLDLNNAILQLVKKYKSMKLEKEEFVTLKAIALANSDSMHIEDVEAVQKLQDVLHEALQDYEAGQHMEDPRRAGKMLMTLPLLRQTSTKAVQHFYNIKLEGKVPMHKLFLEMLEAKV
In short: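 Readout: fluorescent reporter-mRNA fragments resolved by capillary electrophoresis after RT-PCR and HpaI cut. Cells: transiently transfected HepG2 carrying GAL4-UAS reporters driven by exogenous NR-Gal4 chimeras, dosed 24 h. Activity fitted upward relative to DMSO baseline.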

[10] = ATG_M_19_TRANS: Attagene TRANS-FACTORIAL HepG2 Assay for M19 Transcription Factor (Internal Marker) (AID 2282974); conditions: HepG2 Attagene TRANS-FACTORIAL M19 internal marker reporter
In short: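 24 h chemical exposure of transiently transfected HepG2 (MRTU library). RNA → oligo(dT) RT → PCR → 6-FAM labelling → HpaI cut → CE fluorescence. Positive-direction fit vs DMSO baseline; background internal-marker readout.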

O=C(O)C1(c2ccc3c(c2)OC[C@H](Cc2ccc(-c4ccccc4)cc2)[C@H]3O)CCCC1
outcome [1]: inactive
outcome [2]: inactive
outcome [3]: inactive
outcome [4]: inactive
outcome [5]: inactive

O=C(N[C@H]1CN2CCC1CC2)c1ccc2c(c1)OCCO2
outcome [1]: inactive
outcome [2]: inactive
outcome [4]: inactive
outcome [6]: inactive
outcome [5]: inactive
outcome [7]: inactive

Oc1cccc(-c2ccccc2)c1
AC50 [1]: 66.3 µM (active)
outcome [2]: inactive
AC50 [8]: 6.57 µM (active)
outcome [4]: inactive
outcome [5]: inactive
outcome [9]: inactive
outcome [7]: inactive

C=CCCl
outcome [1]: inactive
outcome [2]: inactive
outcome [8]: inactive
outcome [10]: inactive
outcome [7]: inactive

Cc1cc(Cl)ccc1OCCCC(=O)O
outcome [1]: inactive
outcome [2]: inactive
outcome [4]: inactive
outcome [6]: inactive
outcome [5]: inactive
outcome [7]: inactive

Nc1cccnc1
AC50 [1]: 50.1 µM (active)
outcome [2]: inactive
outcome [4]: inactive

Clc1cnc(Oc2ccc(Oc3ncc(Cl)cc3Cl)cc2)c(Cl)c1
AC50 [1]: 20 µM (active)
outcome [2]: inactive
outcome [4]: inactive
outcome [10]: inactive

Brc1c(Br)c(Br)c(Oc2c(Br)c(Br)c(Br)c(Br)c2Br)c(Br)c1Br
outcome [1]: inactive
outcome [2]: inactive
outcome [3]: inactive
outcome [4]: inactive
outcome [10]: inactive
outcome [5]: inactive
outcome [7]: inactive

CNC(=O)N(C)c1nc2ccccc2s1
outcome [1]: inactive
outcome [2]: inactive
outcome [3]: inactive
outcome [4]: inactive
outcome [6]: inactive
outcome [5]: inactive
outcome [7]: inactive

CC(C)(c1ccc(O)c(-c2ccccc2)c1)c1ccc(O)c(-c2ccccc2)c1
AC50 [1]: 2.93 µM (active)
outcome [2]: inactive
outcome [8]: inactive
AC50 [4]: 4.92 µM (active)
outcome [7]: inactive

c1ccc2sc(SNC3CCCCC3)nc2c1
outcome [1]: inactive
outcome [2]: inactive
outcome [8]: inactive
outcome [4]: inactive
outcome [10]: inactive
outcome [7]: inactive

COP(=S)(OC)Oc1cc(Cl)c(I)cc1Cl
AC50 [1]: 24.7 µM (active)
outcome [2]: inactive
AC50 [4]: 38.6 µM (active)
outcome [6]: inactive
outcome [10]: inactive

CCCCC(CC)COC(=O)Cl (stereo not given)
outcome [1]: inactive
outcome [2]: inactive
outcome [8]: inactive
outcome [4]: inactive
outcome [5]: inactive
outcome [9]: inactive

Cc1cc(-c2cc(C)c(N)c(C)c2)cc(C)c1N
outcome [1]: inactive
outcome [2]: inactive
outcome [8]: inactive
outcome [10]: inactive
outcome [7]: inactive

c1csc(-c2ccc(-c3cccs3)s2)c1
AC50 [1]: 3.41 µM (active)
AC50 [2]: 6.62 µM (active)
AC50 [8]: 4.23 µM (active)
outcome [10]: inactive

C#CCOC(=O)/C=C(C)/C=C/CC(C)CCCC(C)C (stereo not given)
outcome [1]: inactive
outcome [2]: inactive
outcome [8]: inactive
outcome [5]: inactive
outcome [7]: inactive

O=S(=O)(Oc1ccc(Cl)cc1)c1ccc(Cl)cc1
AC50 [1]: 10.4 µM (active)
outcome [2]: inactive
AC50 [8]: 10.7 µM (active)
outcome [10]: inactive
outcome [9]: inactive
outcome [7]: inactive

NC(=O)CCl
outcome [1]: inactive
outcome [2]: inactive
outcome [8]: inactive
outcome [6]: inactive

O=S(=O)(c1ccc(Cl)cc1)c1cc(Cl)c(Cl)cc1Cl
AC50 [1]: 2.79 µM (active)
outcome [2]: inactive
outcome [8]: inactive
outcome [4]: inactive
outcome [5]: inactive
outcome [7]: inactive

CC(C)[C@H](C(=O)OC(C#N)c1cccc(Oc2ccccc2)c1)c1ccc(OC(F)F)cc1 (stereo not given in full)
AC50 [1]: 1.08 µM (active)
outcome [2]: inactive
outcome [3]: inactive
outcome [4]: inactive
outcome [5]: inactive
outcome [7]: inactive

NC(=O)c1ccc(N)nc1
outcome [1]: inactive
outcome [2]: inactive
outcome [4]: inactive
outcome [6]: inactive
outcome [10]: inactive
outcome [7]: inactive

COCC(=O)N(c1c(C)cccc1C)[C@H](C)C(=O)OC
outcome [1]: inactive
outcome [2]: inactive
outcome [3]: inactive
outcome [4]: inactive
outcome [10]: inactive

CCNc1nc(NCC)nc(SC)n1
outcome [1]: inactive
outcome [2]: inactive
outcome [8]: inactive
outcome [4]: inactive
outcome [7]: inactive

CCOC(=O)Cc1ccccc1
outcome [1]: inactive
outcome [2]: inactive
outcome [4]: inactive
outcome [6]: inactive
outcome [10]: inactive
outcome [5]: inactive

c1cc[c]([Sb]([c]2ccccc2)[c]2ccccc2)cc1
outcome [1]: inactive
outcome [2]: inactive
outcome [4]: inactive
outcome [6]: inactive
outcome [7]: inactive

Cc1ccc2nc3sc(=O)sc3nc2c1
AC50 [1]: 14.3 µM (active)
outcome [2]: inactive
outcome [8]: inactive
AC50 [4]: 6.96 µM (active)
outcome [7]: inactive

CCCCS(=O)(=O)Cl
outcome [1]: inactive
outcome [2]: inactive
outcome [3]: inactive
outcome [4]: inactive
outcome [10]: inactive
outcome [5]: inactive
outcome [7]: inactive

C[C@@H]1O[C@@H](O[C@H]2C[C@@H](O)[C@]3(CO)[C@H]4[C@H](O)C[C@]5(C)[C@@H](C6=CC(=O)OC6)CC[C@]5(O)[C@@H]4CC[C@]3(O)C2)[C@H](O)[C@H](O)[C@H]1O
outcome [1]: inactive
outcome [2]: inactive
AC50 [4]: 0.628 µM (active)
outcome [10]: inactive

CC1(C)COP(Oc2ccccc2)OC1
outcome [1]: inactive
outcome [2]: inactive
outcome [4]: inactive
outcome [6]: inactive
outcome [5]: inactive
outcome [7]: inactive

CCCCOP(=O)(CCCC)OCCCC
AC50 [1]: 17.7 µM (active)
outcome [2]: inactive
outcome [3]: inactive
outcome [4]: inactive
outcome [6]: inactive
outcome [10]: inactive
outcome [5]: inactive
outcome [7]: inactive

CCOCn1c(-c2ccc(Cl)cc2)c(C#N)c(Br)c1C(F)(F)F
AC50 [1]: 1.79 µM (active)
outcome [2]: inactive
outcome [8]: inactive
AC50 [4]: 2.71 µM (active)
outcome [7]: inactive

— PubChem BioAssay (EPA / NIEHS)
